Records with an inconclusive call do not appear. Unmarked numbers belong to inactive results. The source made the active and inactive calls. The call rests on the fitted dose curve; in most records, active means well fitted curve in the direction sought with a large enough effect; inconclusive means small, poorly fitted or top-dose-only effect, or another doubt; inactive means no such curve, though single readings can be large; an effect the other way counts as inactive or inconclusive.

The nature of test [1]: P-glycoprotein substrates identified in KB-8-5-11 adenocarcinoma cell line, qHTS therapeutic library screen (AID 1346987). Further: nearly all actives have a fitted effect of over 65% in size. Further: potency means the concentration at half of the fitted maximal effect. A digest of the protocol:
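KB-8-5-11: colchicine-selected sub-line of KB-3-1 over-expressing P-gp; assay medium lacked colchicine. 72 h drug exposure at 37 degree C, CellTiter-Glo.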
For orientation: Quantitative high-throughput screening tests each substance at several concentrations.

Test [2] in a line: NS1 protein of Zika virus - qHTS assay to identify small molecule inhibitors in human HEK 293 cells (AID 1347053). Further: series mostly up to about 46 µM; nearly all actives have a fitted effect of over 55% in size. In outline: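 HEK 293 cells pretreated with compound for 1 h, then infected with ZIKV MR766 (MOI 0.5) for 24 h at 37 C. NS1 detected by TR-FRET with two anti-NS1 antibodies; normalized to uninfected (0%) and infected (100%) wells.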
Test [3] can be described thus: qHTS of pediatric cancer cell lines to identify multiple opportunities for drug repurposing: Primary screen for TC32 cells (AID 1347089). Further: nearly all actives have a fitted effect of over 60% in size. Further: potency means the concentration at half of the fitted maximal effect. A digest of the protocol:
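Luminescent ATP read-out (CellTiter-Glo) of metabolically active TC32 cells after 48 h exposure. Concentration-response curves came from 11-point (MIPE, 0.78 nM–46 µM) or 8-point (NPC, 0.59 nM–46 µM) primary titrations; follow-up used 11 points.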

Test [4] can be described thus: qHTS of pediatric cancer cell lines to identify multiple opportunities for drug repurposing: Primary screen for DAOY cells (AID 1347090). Further: nearly all actives have a fitted effect of over 55% in size. Further: potency means the concentration at half of the fitted maximal effect. A digest of the protocol: (§1)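 Eight- or eleven-point concentration series, 48 h treatment at 37 degrees C in growth media; readout CellTiter-Glo luminescence. Potency and efficacy were taken from the concentration-response curves.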

A short description of test [5]: qHTS of pediatric cancer cell lines to identify multiple opportunities for drug repurposing: Primary screen for SJ-GBM2 cells (AID 1347091). Further: potency means the concentration at half of the fitted maximal effect. A digest of the protocol: as §1
Test [6] is described as follows: qHTS of pediatric cancer cell lines to identify multiple opportunities for drug repurposing: Primary screen for A673 cells (AID 1347092). Further: nearly all actives have a fitted effect of over 45% in size. Further: potency means the concentration at half of the fitted maximal effect. In outline:
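Cell viability of A673 measured by CellTiter-Glo ATP luminescence after 48 hours compound exposure. Dilution series spanned 0.78 nM to 46 µM (MIPE, 11-point) or 0.59 nM to 46 µM (NPC, 8-point); bortezomib 2.3 uM positive control.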

A short description of test [7]: qHTS of pediatric cancer cell lines to identify multiple opportunities for drug repurposing: Primary screen for BT-37 cells (AID 1347094). Further: potency means the concentration at half of the fitted maximal effect. A digest of the protocol: (§2)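 Plated cells (500-1,000 per well, growth media) were allowed to settle for 5 hours, treated with compound dilutions for 48 hours, then lysed with CellTiter-Glo for 15 min at room temperature before luminescence reading.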

The nature of test [8]: qHTS of pediatric cancer cell lines to identify multiple opportunities for drug repurposing: Primary screen for NB-EBc1 cells (AID 1347095). Further: potency means the concentration at half of the fitted maximal effect. In outline:
as §2

Test [9] is described as follows: qHTS of pediatric cancer cell lines to identify multiple opportunities for drug repurposing: Primary screen for U-2 OS cells (AID 1347096). Further: nearly all actives have a fitted effect of over 50% in size. Further: potency means the concentration at half of the fitted maximal effect. A digest of the protocol: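 Cells (500-1,000/well) in growth media were settled 5 h at 37 degrees C, then given compounds for 48 h. Viability was read as CellTiter-Glo luminescence. Primary runs used MIPE at 11 points (0.78 nM-46 µM) and NPC at 8 points (0.59 nM-46 µM); follow-ups used 11 points.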

Test [10] is described as follows: qHTS of pediatric cancer cell lines to identify multiple opportunities for drug repurposing: Primary screen for SK-N-MC cells (AID 1347093). Further: potency means the concentration at half of the fitted maximal effect. In outline:
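Metabolically active cells were quantified by ATP-dependent luminescence (CellTiter-Glo, 15 min at room temperature) following 48 h treatment. Cells had been plated at 500-1,000 per well and settled for 5 h beforehand.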

Take `C=C1C[C@H]2[C@@H]3C=C(C)C4=CC(=O)CC[C@]4(C)[C@H]3CC[C@]2(C)[C@@]1(OC(C)=O)C(C)=O`: the Potency in [1] is 14600 nM (active). The Potency result in test [2], in test [3], in [4], in test [5], in [6] and in test [7] was “inactive” each time. For the same compound, the Potency result in test [8] and in test [9] was “inactive” in each case.

Turning to `COC(=O)CCc1ccc(OCC(O)CNC(C)C)cc1` (configuration not stated), the Potency result in [1], in test [2], in test [3], in test [4], in test [5] and in test [6] was “inactive” in each case. For the same compound, the Potency entry in test [10], in [8] and in [9] was “inactive” throughout.

With `CN1CCN(C(c2ccccc2)c2ccccc2)CC1`, the Potency result in [1], in test [2], in test [3], in test [4], in test [5] and in test [6] was “inactive” in each case. For the same compound, the Potency entry in test [10], in test [8] and in test [9] was “inactive” in each case.

In the case of `COCc1c(C(C)C)nc(C(C)C)c(/C=C/[C@@H](O)C[C@@H](O)CC(=O)O)c1-c1ccc(F)cc1`, the Potency in test [1] was 731 nM (active); in [3], 1490 nM (active); in test [4], 266 nM (active); in test [5], 237 nM (active); in test [6], 668 nM (active); in test [10], 1190 nM (active). Besides, the Potency in test [8] was 1680 nM (active); in test [9], 841 nM (active). Further, the Potency entry in test [2] was “inactive”.

With `CC(=O)Oc1ccc(C(c2ccc(OC(C)=O)cc2)c2ccccn2)cc1`, the Potency entry in test [1], in [2], in test [3], in test [4], in test [5] and in test [6] was “inactive” throughout. Also, the Potency result in test [7] and in test [8] was “inactive” each time.

For the compound `Oc1cc(O)c2c(c1)O[C@H](c1ccc(O)c(O)c1)[C@H](O)C2`, the Potency result in [1], in test [2], in test [3], in test [4], in test [5] and in [6] was “inactive” in each case. The Potency result in [10], in test [8] and in test [9] was “inactive” in each case.

As to `C[C@H]1C[C@H]2[C@@H]3CCC4=CC(=O)C=C[C@]4(C)[C@@]3(Cl)[C@@H](O)C[C@]2(C)[C@@]1(O)C(=O)CO`, the Potency entry in [1], in test [2], in test [3], in test [4], in [6] and in test [7] was “inactive” each time. The Potency result in [8] and in test [9] was “inactive” throughout. Besides, the Potency in test [10] was 15000 nM (active).

`Cc1cc(N)c2cc(NC(=O)Nc3ccc4nc(C)cc(N)c4c3)ccc2n1`: the Potency entry in test [1], in test [2], in [3], in test [4], in test [5] and in test [10] was “inactive” each time. Moreover, the Potency result in [8] and in [9] was “inactive” in each case.

As to `Cc1ccc(O)c2ncccc12`, the Potency entry in [1], in test [2], in [3] and in [5] was “inactive” in each case. Further, the Potency is 3350 nM (active) in test [4] and 2990 nM (active) in [10].

`CCOc1ccc2nc3cc(N)ccc3c(N)c2c1`: the Potency result in [1], in test [2], in test [5] and in test [8] was “inactive” each time. The Potency is 26600 nM (active) in test [6] and 15500 nM (active) in [7].

On to `CCCC(=O)O[C@]1(C(=O)CO)CC[C@H]2[C@@H]3CCC4=CC(=O)CC[C@]4(C)[C@H]3[C@@H](O)C[C@@]21C`, for which the Potency entry in test [1], in test [2], in test [3], in test [5], in test [6] and in test [10] was “inactive” in each case. In addition, the Potency entry in test [7], in [8] and in [9] was “inactive” each time.

With `CN(C)C(=S)SC(=S)N(C)C`, the Potency entry in test [1] and in test [5] was “inactive” in each case. In addition, the Potency in test [3] was 3740 nM (active); in test [4] it was 841 nM (active); in [6] it was 668 nM (active); in test [10] it was 1 nM (active); in [7] it was 24600 nM (active); in test [8], 10600 nM (active). The Potency in test [9] is 1680 nM (active).

Regarding `CC(=O)Oc1ccc2c(c1)CC[C@@H]1[C@@H]2CC[C@]2(C)[C@@H](O)CC[C@@H]12`, in test [1], the Potency was 5170 nM (active). Moreover, the Potency entry in [2], in test [3], in test [4] and in [9] was “inactive” in each case.

On to `CC(=O)N/N=C/c1ccc([N+](=O)[O-])o1`, for which the Potency entry in test [1], in [2], in test [5] and in test [9] was “inactive” each time.

`CC(C)N=C(N)/N=C(\N)Nc1ccc(Cl)cc1`: the Potency entry in test [1], in test [2], in test [3], in [4], in test [5] and in test [7] was “inactive” throughout. The Potency entry in test [8] and in test [9] was “inactive” each time.

On to `CN1CCC(=C2c3ccccc3Sc3ccccc32)CC1`, for which the Potency in [1] is 9200 nM (active). The Potency result in test [2], in test [3], in [4], in test [8] and in [9] was “inactive” each time.

Consider `CC(=O)N(O)CCCCCNC(=O)CCC(=O)N(O)CCCCCNC(=O)CCC(=O)N(O)CCCCCN`, for which the Potency result in test [1], in test [2], in test [6] and in test [9] was “inactive” each time. Also, the values for the Potency in test [4] and in test [7] were 8410 nM (active) and 12300 nM (active), respectively.

For `OC[C@H]1O[C@@H](n2cnc3c(=S)nc[nH]c32)[C@H](O)[C@@H]1O`, the Potency was 1840 nM (active) in test [1]; 1670 nM (active) in [3]; 422 nM (active) in [4]; 3760 nM (active) in test [5]; 266 nM (active) in test [6]; 18800 nM (active) in test [10]. The Potency in test [7] is 389 nM (active); in [8], 1330 nM (active).

These data come from PubChem BioAssay (NCATS).
